Laboratory results reported in PubChem BioAssay (EPA / NIEHS).
The source made the active and inactive calls. How the source made its calls: active means hit-call score of the fitted dose curve at least 0.9, where 1 is the maximum; inactive means score below 0.9.

test: APR_HepG2_MitoMembPot_1hr: Apredica 1-hour HepG2 Assay for Mitochondrial Membrane Potential (AID 2282675); settings: imaging, actives raise or lower the signal
Experimental: APR_HepG2_1hr is a cell-based, multiplexed-readout assay that uses HepG2, a human liver cell line, with measurements taken at 1 hour after chemical dosing in a 384-well plate.APR_HepG2_MitoMembPot_1hr is one of 10 assay component(s) measured or calculated from the APR_HepG2_1hr assay. It is designed to make measurements of dye binding, a form of membrane potential reporter, as detected with fluorescence intensity signals by HCS Fluorescent Imaging technology.Data from the assay component APR_HepG2_MitoMembPot_1hr was analyzed into 1 assay endpoint. This assay endpoint, APR_HepG2_MitoMembPot_1hr, was analyzed with bidirectional fitting relative to DMSO as the negative control and baseline of activity. Using a type of membrane potential reporter, gain or loss-of-signal activity can be used to understand changes in the signaling. Furthermore, this assay endpoint can be referred to as a primary readout, because this assay has produced multiple assay endpoints where this one serves a signaling function. To generalize the intended target to other relatable targets, this assay endpoint is annotated to the cell morphology intended target family, where the subfamily is organelle conformation.
Cells were treated with dimethyl sulfoxide (DMSO) as a solvent control at a final concentration of 0.5% v/v or with compounds in DMSO with a resulting final DMSO concentration of 0.5% v/v. Compound treatment was done at concentrations of 0.39, 0.78, 1.56, 3.12, 6.24, 12.5, 25, 50, 100, and 200 uM in duplicate on each plate. Cells were treated with compounds for 1, 24, or 72 hr. Carbonyl […] m-chloro-phenylhydrazone (CCCP) and taxol were used as positive controls for mitochondrial function and cytoskeletal stability, respectively; DMSO served as the negative control for this experiment. Cells were fixed by the direct addition of 50 uL formaldehyde in Hank's Balanced Salt Solution (HBSS) to a final concentration of 3.7%. After incubation in the fixation medium for 30 min at room temperature (293-298 K), cells were rinsed twice with HBSS and treated with cell permeabilization buffer (16 uL of 0.5% Triton X-100) for 10 min at room temperature (293-298 K) before labeling. For mitochondrial membrane potential and mitochondrial measurements, pre-fixed cells were incubated with 50 uL of MitoTracker Red CMXRos (Invitrogen) at a concentration of 250 nM for 30 min before fixation. In the remaining cases, post-fixed cells were labeled by incubation with a multiplexed mixture of primary antibodies in HBSS for 60 min at room temperature (293-298 K) to detect immunoreactivity of c-Jun (1:500), phospho-histone H3 (1:100), phospho-histone H2A.x (1:200), p53 (1:400), alpha-tubulin (1:200) and Hoechst 33342 (2 ug/mL). Cells were labeled for multiplexed imaging on two separate plates: a) Hoechst 33342, MitoTracker Red, phospho-histone H3, and alpha-tubulin, and b) Hoechst 33342, phospho-histone H2A.x, and c-Jun. A final rinse with HBSS (50 uL) was performed before analysis. The primary and secondary antibodies for the proteins were phospho-histone H3 (rabbit anti-phospho-histone H3 and FITC-donkey anti-rabbit IgG), phospho-histone H2A.x (mouse anti-phospho-histone H2A.x and FITC-donkey anti-mouse IgG), c-Jun (rabbit anti-phospho-c-Jun and Cy3-donkey anti-rabbit IgG), p53 (sheep anti-p53 and Cy5-donkey anti-sheep IgG), alpha-tubulin (mouse anti-alpha-tubulin and Cy5-donkey anti-mouse IgG). These antibodies are available as the CellCiphr HepG2 assay kit (Millipore).Digital images of each well were captured using a Cellomics ArrayScan VTI (Thermo Scientific Cellomics) (0.8 NA objective, 0.63x optical coupler, and XF-93 filter set) at 20x magnification. The images were acquired using the autofocus feature of the ArrayScan instrument, which entails the following steps. First, the camera focuses on channel 1 (Hoechst 33342), where nuclei are identified. Second, a Z offset of 1 um is used for capturing mitochondria (MitoTracker Red). […]

SMILES | AC50 | outcome
N#Cc1c(Cl)c(Cl)c(Cl)c(C#N)c1Cl | 61.5 µM (active) | 
CCCN(CCC)c1c([N+](=O)[O-])cc(C(F)(F)F)cc1[N+](=O)[O-] |  | inactive
CCCN(CCOc1c(Cl)cc(Cl)cc1Cl)C(=O)n1ccnc1 |  | inactive
CCS(=O)(=O)c1cccnc1S(=O)(=O)NC(=O)Nc1nc(OC)cc(OC)n1 |  | inactive
CC(C)N(C(=O)COc1nnc(C(F)(F)F)s1)c1ccc(F)cc1 |  | inactive
CNC(=O)Oc1ccccc1OC(C)C |  | inactive
CNC(=O)/C=C(\C)OP(=O)(OC)OC |  | inactive
O=S(=O)(O)C(F)(F)C(F)(F)C(F)(F)C(F)(F)C(F)(F)C(F)(F)C(F)(F)C(F)(F)F |  | inactive
Clc1ccccc1-c1nnc(-c2ccccc2Cl)nn1 |  | inactive
COC(=O)c1ccccc1S(=O)(=O)NC(=O)Nc1nc(C)nc(OC)n1 |  | inactive
Cc1[nH]c(=O)n(C(C)(C)C)c(=O)c1Cl |  | inactive
O=C1c2ccccc2C(=O)N1SC(Cl)(Cl)Cl |  | inactive
CCc1ccc(C(=O)NN(C(=O)c2cc(C)cc(C)c2)C(C)(C)C)cc1 |  | inactive
C[C@H]1[C@H](c2ccc(Cl)cc2)SC(=O)N1C(=O)NC1CCCCC1 |  | inactive
O=C(O)COc1ccc(Cl)cc1Cl |  | inactive
CC[C@H](C)[C@H]1O[C@]2(C=C[C@@H]1C)C[C@@H]1C[C@@H](C/C=C(\C)[C@@H](O[C@H]3C[C@H](OC)[C@@H](O[C@H]4C[C@H](OC)[C@@H](O)[C@H](C)O4)[C@H](C)O3)[C@@H](C)/C=C/C=C3\CO[C@@H]4[C@H](O)C(C)=C[C@@H](C(=O)O1)[C@]34O)O2 (tested in a mixture with another compound) |  | inactive
COc1cc(OC)nc(NC(=O)NS(=O)(=O)c2cc(NC=O)ccc2C(=O)N(C)C)n1 |  | inactive
O=S1OCC2C(CO1)C1(Cl)C(Cl)=C(Cl)C2(Cl)C1(Cl)Cl (stereo not given) | 118 µM (active) | 
CNC(=O)CSP(=S)(OC)OC |  | inactive
Oc1ccc(Cl)cc1Cc1ccccc1 |  | inactive

SMILES | AC50 | outcome
CCOCN(C(=O)CCl)c1c(C)cccc1CC |  | inactive
CCC(C)(NC(=O)c1cc(Cl)c(C)c(Cl)c1)C(=O)CCl (stereo not given) |  | inactive
OCCOc1ccccc1 |  | inactive
CC(C)OC(=O)Nc1cccc(Cl)c1 |  | inactive
CC1(c2ccc(Oc3ccccc3)cc2)OC(=O)N(Nc2ccccc2)C1=O (stereo not given) |  | inactive
COc1nn(CSP(=S)(OC)OC)c(=O)s1 |  | inactive
COC(=O)c1ccccc1CS(=O)(=O)NC(=O)Nc1nc(OC)cc(OC)n1 |  | inactive
[2H]C1([2H])[n+]2ccccc2-c2cccc[n+]2C1([2H])[2H] |  | inactive
COP(=O)(OC)OC=C(Cl)Cl |  | inactive
CCN(CC)C(=O)SCc1ccc(Cl)cc1 |  | inactive
O=[N+]([O-])c1c(Cl)c(Cl)c(Cl)c(Cl)c1Cl |  | inactive
O=C(O)CCCOc1ccc(Cl)cc1Cl |  | inactive
CCOc1nc(NC)nc(NC(=O)NS(=O)(=O)c2ccccc2C(=O)OC)n1 |  | inactive
CCC(C)Nc1c([N+](=O)[O-])cc(C(C)(C)C)cc1[N+](=O)[O-] (stereo not given) |  | inactive
COP(=S)(OC)Oc1ccc([N+](=O)[O-])cc1 |  | inactive
CN1CSC(=S)N(C)C1 |  | inactive
CC1(C)C(C=C(Cl)Cl)C1C(=O)OC(C#N)c1ccc(F)c(Oc2ccccc2)c1 (stereo not given) |  | inactive
O=C(NC(=O)c1c(F)cccc1F)Nc1ccc(OC(F)(F)C(F)OC(F)(F)F)c(Cl)c1 (stereo not given) |  | inactive
O=[N+]([O-])/N=C1\NCCN1Cc1ccc(Cl)nc1 |  | inactive
CC(C)(C)C(O)/C(=C\c1ccc(Cl)cc1Cl)n1cncn1 (stereo not given) |  | inactive
